Experiment [1] can be described thus: qHTS assay to test for compound auto fluorescence at 535 nm (green) in HEK293 cells (AID 720680). A general note: qHTS replaces the single test concentration by a dilution series.
Experiment [2] in a line: qHTS assay to test for compound auto fluorescence at 460 nm (blue) in HEK293 cell free culture (AID 720681). An outline of the steps:
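Test compounds were pinned into cell-free culture medium (DMEM with 10% FBS) and fluorescence was read directly at Ex/Em 405/460 nm. Signals were expressed as fluorescence equivalents of triamterene, with DMSO vehicle as control.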

Experiment [3] in a line: qHTS assay to test for compound auto fluorescence at 535 nm (green) in HEK293 cell free culture (AID 720682). In a few lines: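 No cells present: wells hold DMEM supplemented with 10% FBS, into which compound or vehicle is pinned. Green emission is then recorded (485 nm excitation, 535 nm emission) and scaled to fluorescein.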
Experiment [4] can be described thus: qHTS assay to test for compound auto fluorescence at 590 nm (red) in HEK293 cell free culture (AID 720683). An outline of the steps:
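Tox21 10K library compounds were pinned into cell-free DMEM with 10% FBS and fluorescence was read at excitation 540 nm. Activity is expressed as Rose Bengal sodium equivalency.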

Experiment [5] is described as follows: qHTS assay to test for compound auto fluorescence at 590 nm (red) in HepG2 cell free culture (AID 720684). An outline of the steps:
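Readout: intrinsic compound fluorescence at 590 nm emission after 540 nm excitation, scaled to Rose Bengal sodium. Matrix was cell-free MEM with 10% FBS; DMSO vehicle wells served as control.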

The nature of experiment [6]: qHTS assay to test for compound auto fluorescence at 460 nm (blue) in HepG2 cell free culture (AID 720685). An outline of the steps:
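Cell-free plates of MEM plus 10% FBS received 23 nL compound or DMSO vehicle; blue-channel (405/460 nm) intensity scored against triamterene as reference fluorophore.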

Experiment [7] is described as follows: qHTS assay to test for compound auto fluorescence at 535 nm (green) in HepG2 cell free culture (AID 720686).
A short description of experiment [8]: qHTS assay to test for compound auto fluorescence at 460 nm (blue) in HepG2 cells (AID 720687). In a few lines: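 Cells (2,000/well in MEM with 10% FBS) attached overnight at 37 C, then were exposed to compound or DMSO for 1 hr at 37 C, 5% CO2. Fluorescence read at Ex/Em 405/460 nm, expressed as triamterene-equivalent signal.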
The target in experiment [9] is Glucocorticoid receptor (Homo sapiens) (UniProt P04150). Briefly: qHTS assay to identify small molecule agonists of the glucocorticoid receptor (GR) signaling pathway (AID 720691; active = well fitted activation curve with a large enough effect in the signal ratio in the repeat runs, not every such curve was filed as active; the % refers to the signal ratio). In a few lines:
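HeLa GR-bla reporter line; cells pre-incubated 4 h, compound in DMSO 18 h at 37 C; LiveBLAzer B/G FRET substrate 2 h RT; fluorescence intensity read-out.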

A short description of experiment [10]: qHTS assay to identify small molecule antagonists of the glucocorticoid receptor (GR) signaling pathway - cell viability counter screen (AID 720693). Note: nearly all actives have a fitted effect of over 55% in size.
The nature of experiment [11]: qHTS assay for identifying genotoxic compounds that show differential cytotoxicity against isogenic chicken DT40 cell lines with known DNA damage response pathways - wild type cell line (AID 743012). Note: nearly all actives have a fitted effect of over 60% in size. Note: potency is the fitted concentration of half-maximal effect. An outline of the steps: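 CellTiter-Glo luminescence readout of viability in wild type DT40 cells after 40 h compound exposure at 37 C/5% CO2; 300 cells/well; reagent incubated 30 min at room temperature before reading.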

The nature of experiment [12]: qHTS assay for identifying genotoxic compounds that show differential cytotoxicity against isogenic chicken DT40 cell lines with known DNA damage response pathways - Rev3 mutant cell line (AID 743014). Note: nearly all actives have a fitted effect of over 55% in size. Note: potency is the fitted concentration of half-maximal effect.
A short description of experiment [13]: qHTS assay for identifying genotoxic compounds that show differential cytotoxicity against isogenic chicken DT40 cell lines with known DNA damage response pathways - Rad54/Ku70 mutant cell line (AID 743015). Note: nearly all actives have a fitted effect of over 60% in size. Note: potency is the fitted concentration of half-maximal effect.
The nature of experiment [14]: qHTS assay to identify small molecule antagonists of the androgen receptor (AR) signaling pathway - cell viability counter screen (AID 743033; note: nearly all actives have a fitted effect of over 45% in size).
Experiment [15] can be described thus: qHTS assay to identify small molecule antagonists of the androgen receptor (AR) signaling pathway using the MDA cell line - cell viability counter screen (AID 743041; note: nearly all actives have a fitted effect of over 45% in size; note: potency is the fitted concentration of half-maximal effect). An outline of the steps: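 qHTS viability read-out; MDA-kb2 AR-luc; R1881-stimulated; 16 h exposure at 37C, 0% CO2; CellTiter-Fluor, 30 min; fluorescence intensity.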

“And” between values parts separate entries of the source, which are not always exact repeats. Equal values may be shown once. Records with an inconclusive call do not appear. The source holds several records for some structures; these can differ, active in one and inactive in another. The source made the active and inactive calls. Unless noted, calls come from the whole dose curve; as a rule, active = well fitted curve in the direction sought with a large enough effect in the repeat runs; inconclusive = weak or mixed curves; inactive = no such curve, though single readings can be large; an effect the other way counts as inactive or inconclusive.

This note sets out measurements from PubChem BioAssay (Tox21).

Chain of Glucocorticoid receptor (Homo sapiens) (P04150 whole entry, looked up): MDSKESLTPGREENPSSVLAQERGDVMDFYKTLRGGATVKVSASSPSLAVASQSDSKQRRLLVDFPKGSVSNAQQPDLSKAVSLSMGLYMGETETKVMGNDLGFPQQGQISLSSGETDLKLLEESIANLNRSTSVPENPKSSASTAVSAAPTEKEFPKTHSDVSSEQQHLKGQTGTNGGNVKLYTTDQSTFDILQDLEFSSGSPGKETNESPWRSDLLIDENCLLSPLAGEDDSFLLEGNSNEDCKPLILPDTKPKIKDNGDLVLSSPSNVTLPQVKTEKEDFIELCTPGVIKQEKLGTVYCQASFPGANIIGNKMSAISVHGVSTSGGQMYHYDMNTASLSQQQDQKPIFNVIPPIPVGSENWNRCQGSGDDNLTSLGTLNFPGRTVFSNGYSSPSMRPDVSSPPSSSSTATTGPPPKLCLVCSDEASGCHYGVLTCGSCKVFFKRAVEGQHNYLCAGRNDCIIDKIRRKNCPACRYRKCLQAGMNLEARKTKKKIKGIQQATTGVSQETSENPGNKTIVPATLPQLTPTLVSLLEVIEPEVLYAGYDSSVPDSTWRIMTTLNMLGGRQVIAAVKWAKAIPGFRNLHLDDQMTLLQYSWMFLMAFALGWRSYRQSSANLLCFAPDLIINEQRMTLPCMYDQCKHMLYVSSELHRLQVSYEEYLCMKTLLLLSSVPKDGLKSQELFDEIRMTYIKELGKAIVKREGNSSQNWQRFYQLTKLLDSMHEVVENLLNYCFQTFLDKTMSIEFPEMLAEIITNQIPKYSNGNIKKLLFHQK

With `CC(C)(C)c1cc(Cc2cc(C(C)(C)C)c(O)c(C(C)(C)C)c2)cc(C(C)(C)C)c1O`, the outcome in [1], in experiment [2], in [3], in experiment [4], in experiment [5] and in experiment [6] was inactive. Further, the compound was classed as inactive in experiment [7], in experiment [8], in [9], in experiment [10] and in experiment [14]. Also, the Potency result is “inactive and 61.1 µM (active)” in experiment [11]; 61.1 µM (active) in [12]; “inactive and 54.5 µM (active)” in experiment [13]. In addition, the Potency entry in experiment [15] is “inactive”.
With `CC1(C)S[C@@H]2[C@H](NC(=O)COc3ccccc3)C(=O)N2[C@H]1C(=O)O`, the call in experiment [1], in experiment [2], in [3], in [4], in experiment [5] and in experiment [6] was inactive. Also, the call in experiment [7], in [8], in [9], in experiment [10] and in experiment [14] was inactive. In addition, the Potency result in experiment [11], in experiment [12], in [13] and in [15] was “inactive” in each case.
Consider `C=C(C)CNCC`, for which the result in experiment [1], in experiment [2], in experiment [3], in [4], in experiment [5] and in experiment [6] was inactive. Moreover, the compound was called inactive in [7], in experiment [8], in experiment [9], in experiment [10] and in [14]. The Potency entry in experiment [11], in [12], in experiment [13] and in [15] was “inactive” in each case.
Consider `NCCN1CCNCC1`, for which the result in experiment [1], in [2], in experiment [3], in experiment [4], in experiment [5] and in experiment [6] was inactive. The compound was classed as inactive in [7], in experiment [8], in experiment [10] and in experiment [14]. Further, the Potency result in [11], in experiment [13] and in [15] was “inactive” each time.
Regarding `O=S(=O)(O)c1ccc(N=Nc2c(O)ccc3cc(S(=O)(=O)O)ccc23)cc1`, the result in experiment [1], in experiment [2], in experiment [3], in experiment [4], in experiment [5] and in experiment [6] was inactive. Besides, the call in experiment [7], in experiment [8], in [9], in [10] and in experiment [14] was inactive. For the same compound, the Potency result in [11] and in experiment [13] was “inactive” each time. Also, the Potency in [15] was 30.8 µM (active) and 27.3 µM (active).
For the compound `C=CC(C)CCCC(C)(C)O` (stereo not given), the compound was called inactive in experiment [1], in experiment [2], in experiment [3], in [4], in experiment [5] and in experiment [6]. For the same compound, the call in [7], in [8], in [10] and in experiment [14] was inactive. Further, the Potency entry in experiment [11], in experiment [13] and in experiment [15] was “inactive” throughout.
Regarding `CC(C)OP(=O)(CP(=O)(OC(C)C)OC(C)C)OC(C)C`, the result in experiment [1], in [2], in experiment [3], in experiment [4], in experiment [5] and in experiment [6] was inactive. Moreover, the call in experiment [7], in experiment [8], in experiment [9], in [10] and in experiment [14] was inactive. Besides, the Potency entry in [12], in [13] and in [15] was “inactive” each time.
`CC(C)CC(C)O` (stereo not given): the result in experiment [1], in experiment [2], in experiment [3], in [4], in experiment [5] and in experiment [6] was inactive. Besides, the call in [7], in [8], in experiment [10] and in [14] was inactive. Moreover, the Potency result in experiment [11], in experiment [13] and in experiment [15] was “inactive” in each case. For the same compound, the Potency result in experiment [12] was “inactive and 61.1 µM (active)”.
Take `O=c1[nH]cnc2[nH]ncc12`: the call in [1], in [2], in [3], in experiment [4], in experiment [5] and in [6] was inactive. Also, the call in [7], in [8], in [9], in [10] and in experiment [14] was inactive. Moreover, the Potency entry in experiment [11], in [13] and in experiment [15] was “inactive” throughout.
Turning to `COc1ccc(N)c(C)c1`, the outcome in experiment [1], in experiment [2], in [3], in [4], in experiment [5] and in experiment [6] was inactive. In addition, the compound was classed as inactive in experiment [7], in [8], in experiment [10] and in [14]. Besides, the Potency result in experiment [11], in experiment [13] and in experiment [15] was “inactive” each time.
